Our source for the inhibition values is PubChem BioAssay AID778 (Sanford-Burnham Center for Chemical Genomics, 2007).

The term inhibition denotes the drop in the measured response relative to a control, in per cent.

Molecules are shown by their SMILES. The whole screen tested about 96,000 compounds, of which about 20,000 (21%) were called active. A selection follows. Unmarked numbers belong to inactive results.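 The calls were made as follows: active = CYP2C19 inhibition above a set limit at 5 µM in the primary screen (cut at about 50% in these data); inactive = the rest.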

Cytochrome P450 2C19 (Homo sapiens), sequence (P33261 whole entry, looked up): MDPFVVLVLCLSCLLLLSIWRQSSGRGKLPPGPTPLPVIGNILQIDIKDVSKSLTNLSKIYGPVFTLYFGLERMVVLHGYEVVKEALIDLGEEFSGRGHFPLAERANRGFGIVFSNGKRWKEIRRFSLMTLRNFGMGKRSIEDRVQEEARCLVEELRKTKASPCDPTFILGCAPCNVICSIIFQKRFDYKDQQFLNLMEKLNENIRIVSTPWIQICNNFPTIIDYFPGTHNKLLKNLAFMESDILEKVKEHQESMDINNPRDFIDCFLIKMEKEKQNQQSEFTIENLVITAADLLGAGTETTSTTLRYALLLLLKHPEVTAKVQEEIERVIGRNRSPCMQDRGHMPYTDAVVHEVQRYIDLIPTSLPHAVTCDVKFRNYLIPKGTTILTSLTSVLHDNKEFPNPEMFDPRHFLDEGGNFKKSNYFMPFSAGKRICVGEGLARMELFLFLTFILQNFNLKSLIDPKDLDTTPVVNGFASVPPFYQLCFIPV

The test addresses Cytochrome P450 2C19 (Homo sapiens) (UniProt P33261). Put plainly: blockers of cytochrome P450 2C19 activity – biochemical, luminescence, ADME assay, primary screen (AID 778).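 Also: plate controls were negative control wells for no effect and 2.5 mM tranylcypromine positive control for full effect.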 The following applies: CYP2C19 Supersomes, luciferin-H EGE luminescence, 30 min; at 5 µM; hits give high values.
In the case of `COc1ccc(OC)c2c1sc(=NC(=O)CN1C(=O)CCC1=O)n2C`, the inhibition was 11.6%.

For the molecule `Cc1ccc(C(=O)OC2=CC(=O)CC(C)(C)C2)cc1`, the inhibition was 36.6%.

For `CSc1nnc2c(n1)OC(c1cn(C)c3ccccc13)N(C(C)=O)c1ccccc1-2` (configuration not stated), the inhibition was 0.8%. The figure for `c1nc(COc2nsnc2N2CCOCC2)cs1` is 53.5% (active); for `CCC(=O)NC(Nc1cc(C)ccn1)(C(F)(F)F)C(F)(F)F` it is 14.8%. `COCc1cc(C(C)=O)ccc1OC`: the inhibition is 6.2%.

Turning to `c1ccc2c(c1)OCC(c1nn3cnnc3s1)O2` (configuration not stated), the inhibition is 74.8% (active). The figure for `COc1ccccc1N1CC(C(=O)Nc2ccc(S(=O)(=O)N3CCOCC3)cc2)CC1=O` (configuration not stated) is -1.1%. The figure for `C/C(=N\NC(=O)c1ccccc1C)c1ccc(N2CCOCC2)cc1` is 3.2%; for `CSc1nnc(-c2ccncc2)n1CCCN1CCCC1=O` it is -0.2%. Turning to `O=C(NCc1ccco1)c1sc2cccc(F)c2c1Cl`, the inhibition is -8.9%.

With `O=c1[nH]c(-c2cccs2)nc2ccccc12`, the inhibition is 1.4%. Turning to `COc1cccc(C2/C(=C(/O)c3ccc(F)cc3)C(=O)C(=O)N2CCN(C)C)c1` (configuration not stated), the inhibition is 5.9%.

In the case of `Cn1c(=O)c2cn(-c3cccc4ccccc34)cc2n(C)c1=O`, the inhibition is 49.2%.

`O=c1c2ccccc2nc2n1C(CSCc1cccc(C(F)(F)F)c1)CS2` (configuration not stated): the inhibition was 84.1% (active). The figure for `O=C(NC1CCc2ccccc21)C12CN(Cc3ccccc3)CC1C(c1cccc([N+](=O)[O-])c1)=NO2` (configuration not stated) is 14.2%; for `CCc1ccc(NC(=O)CSc2nc3ccccc3c(=O)n2CCN2CCOCC2)cc1` it is 34.4%. Take `Cc1cccc(NC(=O)CSC(N)=O)c1C`: the inhibition is 17.7%. The figure for `Cc1ccc(S(=O)(=O)n2nc(OC(=O)C(C)(C)C)cc2N)cc1` is 21.6%. Next, `C=CCn1c(SCC(=O)c2ccc(Br)cc2)nnc1C(C)NC(=O)Cc1ccc(OC)cc1` (configuration not stated): 11.6%; `CN(C(=O)CC(NC(=O)c1ccccc1)(c1ccccc1)c1ccccc1)c1ccccc1`: 36.4%. The figure for `C=CCNC(=O)c1cc(-c2ccccc2O)on1` is 45.7%. For the molecule `COC(=O)Cc1nc2ccccc2[nH]1`, the inhibition is 3%. Next, `CCOc1ccccc1C1NC(=O)NC(C)=C1C(=O)OCc1ccco1` (configuration not stated): 16.1%; `COc1ccc(C(=O)NNC(=O)c2cnccn2)cc1[N+](=O)[O-]`: 11.1%.

With `COc1ccc(-c2cc3nc(C)c(CCC(=O)NC(C)CCc4ccco4)c(C)n3n2)c(OC)c1` (configuration not stated), the inhibition was 30.5%. The figure for `COc1ccc2oc(=O)c(C(=O)N3CCCc4ccccc43)cc2c1` is 10.2%; for `COc1ccc(C(=O)c2oc3ccc(Br)cc3c2NC(C)=O)cc1` it is -4%; for `Cc1nnc(SCC(=O)N(C(C)C)C(C)C)nc1C` it is 22.9%. With `COc1ccc(Cl)cc1S(=O)(=O)Nc1cccc(C(=O)O)c1`, the inhibition was 13.4%. Regarding `COc1cc(C2C(C(=O)c3sc(C)nc3C)=C(O)C(=O)N2CCN(C)C)cc(OC)c1OC` (configuration not stated), the inhibition was 76.7% (active). Take `COC(=O)c1ccc(OC(=O)c2nn(C)cc2Cl)c(OC)c1`: the inhibition was 67.9% (active). As for `CC(=O)Nc1ccc(S(=O)(=O)N2CCN(CCCOc3cc(C)ccc3C)CC2)cc1`, the inhibition is 84.1% (active). For the molecule `COc1cc(/C=N/O)cc(Br)c1OS(=O)(=O)c1ccc(C)cc1`, the inhibition was 73.4% (active). As to `CN1CCN(S(=O)(=O)c2ccc(N3CCN(S(=O)(=O)c4cccs4)CC3)nc2)CC1`, the inhibition was -25.5%. The figure for `Cc1nn(Cc2ccccc2Cl)c(C)c1NC(=O)Cn1nc([N+](=O)[O-])c(Cl)c1C` is 0.1%. `CCOc1ccc(NC(=O)N(CCC(C)C)C(C)c2ccco2)cc1` (configuration not stated): the inhibition was 24.3%. The figure for `CCOC(=O)C1=C(CNC2CCCCC2)NC(=O)NC1c1cc(C)ccc1C` (configuration not stated) is 97.1% (active). Take `O=C(NCc1ccc(Cl)cc1)c1cc2c(nc3sccn32)s1`: the inhibition is 14.8%. On to `CCC(=O)Nc1nc(OC)cc(OC)n1`, for which the inhibition is 2.1%. The figure for `CC1CCCN(Cc2nc3c(c(=O)n(C)c(=O)n3C)n2CC(=O)c2ccccc2)C1` (configuration not stated) is 15.6%; for `Cn1c(=O)[nH]c(=O)c2c1nc(CN(Cc1ccccc1)Cc1ccccc1)n2CCN1CCOCC1` it is 14.9%; for `CC(C)C(NC(=O)c1cccc(S(=O)(=O)N2CCOCC2)c1)C(=O)NCCc1ccccn1` (configuration not stated) it is -13.9%. Next, `O=C(CC(Cc1ccccc1)C(=O)O)NCCc1ccc2c(c1)OCO2` (configuration not stated): 4%. On to `Cc1cc(C(=O)CSc2nc(N)cc(=O)[nH]2)c(C)n1CCc1ccc(Cl)cc1`, for which the inhibition was 37%. For `Cc1ccc(CNC(=O)C2CCCN(S(C)(=O)=O)C2)cc1` (configuration not stated), the inhibition was 26.6%. Regarding `CCCCCCSc1nsc(N)n1`, the inhibition is 45.3%. The figure for `COc1nc(N=C(N)N)nc2c(C)cccc12` is -8.7%; for `CC(=O)Oc1cccc(N2C(=O)CC(Nc3ccc(N4CCOCC4)cc3)C2=O)c1` (configuration not stated) it is 18.5%.

As for `CN(C(=O)CSc1nc(C2CC2)nc2ccccc12)c1nc(-c2ccccc2)cs1`, the inhibition was 12.3%.

Regarding `N#CCCn1cnc2ccccc21`, the inhibition was 1.7%. Consider `COCCCNC(=O)C1CC(=O)N(CCc2ccccc2)C1` (configuration not stated), for which the inhibition was -3.4%. For the molecule `O=C(c1ccc2c(c1)OCCO2)C1CCN(S(=O)(=O)c2cccc(F)c2)CC1`, the inhibition is 35.4%. The figure for `CCOC(=O)CN1C(=O)C(=O)c2cc(C)ccc21` is -2.2%. Next, `O=C(CN1CCN(CC(=O)Nc2ccc3c(c2)OCO3)CC1)Nc1ccc(F)cc1`: 16.8%; `CC1(C)CC(CC(=O)O)C(=O)O1` (configuration not stated): -11.1%; `C=C(Br)Cn1c(CCCC)nc2ccccc21`: 63.8% (active). In the case of `CCN1C(=O)/C(=C2/Sc3ccccc3N2CCCS(=O)(=O)O)SC1=S`, the inhibition is 0%.

As for `N#C/C(=C(\O)CCl)c1nnc2n1CCCCC2`, the inhibition was 3.5%. For the molecule `Cc1cc2cc(CN(Cc3cccs3)Cc3nnnn3CC3CCCO3)c(=O)[nH]c2cc1C` (configuration not stated), the inhibition is 34.3%. The figure for `O=C(COc1ccccc1)N1CCc2ccccc2C1` is 87.9% (active); for `COc1ccccc1CNC(=O)CCCNS(=O)(=O)c1cccc2nsnc12` it is 7.7%.

As for `Cc1ccc(S(=O)(=O)NCC(=O)N(CC(=O)NC2CCCCC2)Cc2ccco2)cc1`, the inhibition is 15.5%. As to `Cc1ccc(F)cc1NC(=O)c1cccc(N(C)C)c1`, the inhibition is 8.6%.

As to `COc1cccc(-n2c(SCC(=O)NC3CCCCC3)nc3n[nH]c(C)c3c2=N)c1`, the inhibition is 50.9% (active). Next, `Cc1ccccc1NC(=O)Cc1nnc(SCC(=O)N2CCN(c3ccccc3)CC2)n1C`: 26.9%. Take `CCCCCOC(=O)NCCOC(=O)Nc1ccc(C(=O)OCC)cc1`: the inhibition is 4.4%. On to `Cc1ccc2cc(CCNC(=O)c3c(-c4ccccc4Cl)noc3C)c(=O)[nH]c2c1`, for which the inhibition was 21%. The figure for `COC(=O)c1sc(NC(=O)c2csc3c2CCCC3)nc1C` is -10.6%. As to `CN(C)/C=C(/C(=O)c1ccc(Cl)cc1)S(=O)(=O)c1ccccc1`, the inhibition is 27.2%.

With `CCCSC(=S)NC1CCS(=O)(=O)C1` (configuration not stated), the inhibition was 13.9%. In the case of `Cc1ccccc1-n1nc(C)c2cc(C(=O)NC3CC3)sc21`, the inhibition was 61.4% (active). The figure for `C=CCNC(=O)CCCC(=O)NCC=C` is 0.1%; for `CC(C)CNC(=O)C1CCCN(S(=O)(=O)c2ccc(-n3cnnn3)cc2)C1` (configuration not stated) it is -17.5%.

On to `CC1=C(C(=O)Nc2ccccc2)C(c2cccs2)C(C#N)=C(SCC#N)N1` (configuration not stated), for which the inhibition is 88.8% (active). Next, `CCCOc1ccc(N2CC(C(=O)Nc3ccccn3)CC2=O)cc1` (configuration not stated): -18.5%.

In the case of `CCCC1C(c2ccccc2)C(C#N)(C#N)C2(C#N)CC1(N)NC2=O` (configuration not stated), the inhibition was 5%. Next, `Cc1ccc(NC(=O)CN(C)S(=O)(=O)c2cnc[nH]2)cc1C`: 88.7% (active); `COC(=O)c1ccc2c(c1)S(=O)(=O)NC(=NCCCN1CCOCC1)S2`: 6.8%. For the molecule `Cc1nonc1OCCn1nnnc1N`, the inhibition is 4%.

Consider `CC(Oc1ccc(-c2ccccc2)c(F)c1)c1ccn(S(=O)(=O)c2cccc3ccccc23)n1` (configuration not stated), for which the inhibition is 25%. Next, `CC1(C)CN=C(N2CCN(c3ncnc4sc5c(c34)CCCC5)CC2)S1`: 32%; `CCC(C(=O)N1CCOCC1)n1c(C(=O)OC)cc2occc21` (configuration not stated): 35.4%. Next, `Cc1ccc(S(=O)(=O)N2CCC(C(=O)OCC(=O)N3CC(=O)Nc4ccccc43)CC2)cc1`: 62.2% (active).

On to `O=C(OCC(O)C(O)COC(=O)c1ccccc1)c1ccccc1` (configuration not stated), for which the inhibition was 83.5% (active). Regarding `CCOC(=O)N1CCC(N(CCOC)C(=O)Nc2ccc(C)c(C)c2)CC1`, the inhibition is 8.4%. Next, `C=CCc1cccc2cc(C(=O)N3CCN(C(=O)OCC)CC3)c(=O)oc12`: -8%; `CCOC(=O)CSc1nnc(CNC(=O)Cc2ccccc2)n1-c1ccccc1OC`: 8.2%. Regarding `Cc1cc(NC(=O)CN2CCCC(C)C2)n(-c2nc3ccccc3s2)n1` (configuration not stated), the inhibition was -3.6%. As to `Cc1nnc(SCC(=O)NC(=O)NC2CCCC2)n1N`, the inhibition is 3.5%. Consider `C=CCn1c(N)cc(=O)nc1SCC(=O)Nc1cccc2ccccc12`, for which the inhibition was 1%. Consider `CCN(Cc1ccncc1)C(=O)c1cccc(S(=O)(=O)N2CCOCC2)c1`, for which the inhibition was 97% (active).

`O=C(NCCCCO)C(F)(F)C(F)(F)C(F)(F)C(=O)NCCCCO`: the inhibition was 9.4%.

Take `CC(N)C12CC3CC(CC(O)(C3)C1)C2` (configuration not stated): the inhibition was 6.1%. Next, `COc1cc(C(=O)Nc2nccs2)cc(OC)c1OC`: 17.9%; `O=c1[nH][nH]c(C(F)(F)F)c1C=NCc1ccccc1Cl`: 93.3% (active); `COc1ccc(NS(=O)(=O)c2ccc(NC(=S)NC(=O)CC(C)C)cc2)cc1`: 25.1%.
